In PubChem BioAssay (Tox21):
Results filed as inconclusive are left out. Entries that show only a call come without a potency. The source made the active and inactive calls. Unless noted, calls follow the shape of the dose curve; as a rule, active = well fitted curve in the direction sought with a large enough effect in the repeat runs; inconclusive = weak or mixed curves; inactive = no such curve, though single readings can be large; an effect the other way counts as inactive or inconclusive.

Assay: qHTS assay to identify small molecule phospholipidosis (PLD) inducers (AID 1259344; active = well fitted curve in the direction sought with a large enough effect; an effect the other way counts as inactive or inconclusive)
Settings: HepG2 phospholipidosis, LipidTOX Red imaging, 24 h; series mostly up to 38.3 µM
Summary of the method: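 Phospholipid accumulation was scored by imaging: fixed, Hoechst-counterstained HepG2 cells stained with LipidTOX Red after 24 h compound exposure at 37 C. Read-outs were pit count and pit intensity per well or per cell, with amiodarone and DMSO controls.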

Question: Which outcome does the source give for `Cc1cc(CC(=O)O)n(C)c1C(=O)c1ccc(Cl)cc1` here?
Answer: Its outcome is “inactive”.

Question: With `NCCNCCNCCN` as the molecule, how does the outcome read?
Answer: Its outcome is “inactive”.

Question: Which outcome does the source give for `OCC(O)CS` (centres undefined) here?
Answer: Its outcome is “inactive”.

Question: With `O=C(NCC1CCCCN1)c1cc(OCC(F)(F)F)ccc1OCC(F)(F)F` (centres undefined) as the molecule, how does the outcome read?
Answer: The outcome was “inactive”.

Question: With `CCn1cc(C(=O)O)c(=O)c2cc3c(cc21)OCO3` as the molecule, how does the outcome read?
Answer: The outcome was “inactive”.

Question: Which outcome does the source give for `CN1Cc2c(N)cccc2C(c2ccccc2)C1` (centres undefined) here?
Answer: Its outcome is “inactive”.

Question: With `O=c1n(CCCN2CCN(c3cccc(Cl)c3)CC2)nc2ccccn12` as the molecule, how does the outcome read?
Answer: The outcome was “inactive”.

Question: Which outcome does the source give for `CC(C)(C)NC[C@H](O)COc1nsnc1N1CCOCC1` here?
Answer: The outcome was “inactive”.

Question: Which outcome does the source give for `CC(CN1c2ccccc2Sc2ccccc21)N(C)C` (centres undefined) here?
Answer: Its outcome is “inactive”.

Question: With `OCc1ccc(Cl)cc1Cl` as the molecule, how does the outcome read?
Answer: Its outcome is “inactive”.

Question: For `CCN(CC)CCNC(=O)c1ccc(N)cc1`, which outcome is on record?
Answer: Its outcome is “inactive”.

Assay: qHTS assay to identify small molecule HDAC inhibitors (AID 1259364);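 also: wild-type HCT-116 cells with endogenous class I/II HDAC activity; top concentration of the series differs between compounds; nearly all actives have a fitted effect of over 45% in size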
Settings: HCT-116 HDAC-Glo I/II luminescence, 2 h; series mostly up to 92.4 µM
Summary of the method: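 Screening used wild-type human colon HCT-116 cells incubated overnight, dosed with compounds for 2 hours, and assayed with a homogeneous luminogenic HDAC I/II reagent for 30 minutes at room temperature.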

Question: Which Potency does the source give for `Cc1cc(CC(=O)O)n(C)c1C(=O)c1ccc(Cl)cc1` here?
Answer: Its Potency is “inactive”.

Question: With `Cc1ccccc1C=O` as the molecule, how does the Potency read?
Answer: Its Potency is “inactive”.

Question: Which Potency does the source give for `C[n+]1ccn(CCO)c1` here?
Answer: The Potency was “inactive”.

Question: Which Potency does the source give for `CCCN(CCC)C(=O)SCC` here?
Answer: The Potency was “inactive”.

Question: For `C1CCCNCC1`, which Potency is on record?
Answer: Its Potency is “inactive”.

Question: With `NCCNCCNCCN` as the molecule, how does the Potency read?
Answer: Its Potency is “inactive”.

Question: With `COC(=O)/C=C\C(=O)OC` as the molecule, how does the Potency read?
Answer: Its Potency is “inactive”.

Question: With `C=CC(=O)NCOCCCC` as the molecule, how does the Potency read?
Answer: Its Potency is “inactive”.

Question: With `CS(=O)(=O)c1ccc(Cl)cc1` as the molecule, how does the Potency read?
Answer: Its Potency is “inactive”.

Question: Which Potency does the source give for `OCC(O)CS` (centres undefined) here?
Answer: The Potency was “inactive”.

Question: For `NC1CCCCC1N` (centres undefined), which Potency is on record?
Answer: Its Potency is “inactive”.

Question: For `CC(C)=CCC/C(C)=C/C=O`, which Potency is on record?
Answer: The Potency was “inactive”.

Question: Which Potency does the source give for `O=C(NCC1CCCCN1)c1cc(OCC(F)(F)F)ccc1OCC(F)(F)F` (centres undefined) here?
Answer: Its Potency is “inactive”.

Question: Which Potency does the source give for `CCCCCNCCCCC` here?
Answer: Its Potency is “inactive”.

Question: For `Cc1ccc(C)c(S(=O)(=O)O)c1`, which Potency is on record?
Answer: Its Potency is “inactive”.

Question: For `C=C(CC(=O)O)C(=O)O`, which Potency is on record?
Answer: Its Potency is “inactive”.

Question: Which Potency does the source give for `CCn1cc(C(=O)O)c(=O)c2cc3c(cc21)OCO3` here?
Answer: The Potency was “inactive”.

Question: With `C=C1C[C@]23C[C@@]1(O)CC[C@H]2[C@@]12C=C[C@H](O)[C@@](C)(C(=O)O1)[C@H]2[C@@H]3C(=O)O` as the molecule, how does the Potency read?
Answer: The Potency was “inactive”.

Question: For `CC(=O)OCc1ccc2c(c1)OCO2`, which Potency is on record?
Answer: The Potency was “inactive”.

Question: With `CCCOC(=O)NCCCN(C)C` as the molecule, how does the Potency read?
Answer: Its Potency is “inactive”.

Question: Which Potency does the source give for `CN1Cc2c(N)cccc2C(c2ccccc2)C1` (centres undefined) here?
Answer: The Potency was “inactive”.

Question: For `O=c1n(CCCN2CCN(c3cccc(Cl)c3)CC2)nc2ccccn12`, which Potency is on record?
Answer: Its Potency is “inactive”.

Question: With `Cc1ccccc1Cl` as the molecule, how does the Potency read?
Answer: Its Potency is “inactive”.

Question: For `NC(N)=S`, which Potency is on record?
Answer: The Potency was “inactive”.

Question: For `CC(C)(CO)CO`, which Potency is on record?
Answer: The Potency was “inactive”.

Question: With `COC(=O)OC` as the molecule, how does the Potency read?
Answer: The Potency was “inactive”.

Question: Which Potency does the source give for `CC1(C)C(=O)N(Cl)C(=O)N1Cl` here?
Answer: The Potency was “inactive”.

Question: With `CC(C)(C)NC[C@H](O)COc1nsnc1N1CCOCC1` as the molecule, how does the Potency read?
Answer: Its Potency is “inactive”.

Question: With `Cc1cccc(C)c1[N+](=O)[O-]` as the molecule, how does the Potency read?
Answer: Its Potency is “inactive”.

Question: For `CC(CN1c2ccccc2Sc2ccccc21)N(C)C` (centres undefined), which Potency is on record?
Answer: The Potency was “inactive”.

Question: With `O=C(c1ccccc1)c1ccc(O)c(O)c1O` as the molecule, how does the Potency read?
Answer: The Potency was “inactive”.

Question: With `O=C1OC(=O)c2c(Cl)c(Cl)c(Cl)c(Cl)c21` as the molecule, how does the Potency read?
Answer: The Potency was “inactive”.

Question: For `OCc1ccc(Cl)cc1Cl`, which Potency is on record?
Answer: The Potency was “inactive”.

Question: For `O=C1O[C@H]([C@H](O)CO)C(O)=C1O`, which Potency is on record?
Answer: The Potency was “inactive”.

Question: Which Potency does the source give for `OCCOCCOCCOCCOCCO` here?
Answer: Its Potency is “inactive”.

Question: With `CCN(CC)CCNC(=O)c1ccc(N)cc1` as the molecule, how does the Potency read?
Answer: Its Potency is “inactive”.

Question: With `COCN(COC)c1nc(N(COC)COC)nc(N(COC)COC)n1` as the molecule, how does the Potency read?
Answer: Its Potency is “inactive”.

Question: For `CC(=O)OCCC(C)C`, which Potency is on record?
Answer: Its Potency is “inactive”.
